Hit rate of the full screen: of about 16,000 compounds, about 5,100 (32%) were called active. Another 25% or so got no clear call; they are omitted. Calls follow the shape of the dose curve; as a rule, active = well fitted curve in the direction sought with a large enough effect; inconclusive = small, poorly fitted or top-dose-only effect, or effect the other way; inactive = no such curve, though single readings can be large or run the other way. Some of the results follow.
% is scaled to controls: 0 for no effect and ±100 for the full control effect.

Sequence of Cytochrome P450 3A4 (Homo sapiens) (P08684 whole entry, looked up): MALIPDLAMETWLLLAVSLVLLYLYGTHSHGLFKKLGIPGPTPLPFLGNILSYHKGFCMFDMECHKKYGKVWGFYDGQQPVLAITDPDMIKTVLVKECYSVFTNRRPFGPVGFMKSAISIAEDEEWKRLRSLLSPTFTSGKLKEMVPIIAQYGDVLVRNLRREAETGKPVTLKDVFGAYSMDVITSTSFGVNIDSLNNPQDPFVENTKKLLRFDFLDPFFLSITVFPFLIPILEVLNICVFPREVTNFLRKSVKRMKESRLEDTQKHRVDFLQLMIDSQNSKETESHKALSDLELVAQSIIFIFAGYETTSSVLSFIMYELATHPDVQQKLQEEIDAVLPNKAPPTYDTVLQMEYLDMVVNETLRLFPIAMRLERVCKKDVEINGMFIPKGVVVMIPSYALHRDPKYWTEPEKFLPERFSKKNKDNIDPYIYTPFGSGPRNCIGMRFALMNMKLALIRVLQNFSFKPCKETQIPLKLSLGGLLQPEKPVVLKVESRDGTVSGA

This assay has as its target Cytochrome P450 3A4 (Homo sapiens) (UniProt P08684). Kind of assay: Cytochrome panel assay with activity outcomes. The settings on record: recombinant CYP, pro-luciferin dealkylation, luminescence, p450-cyp3a4; series mostly up to 57.1 µM; activity, negative = inhibition: at the top concentration.
As to `CC1=CC(=O)CC(C)(C)[C@]1(O)/C=C\C(C)=C\C(=O)O`, the activity, negative = inhibition was -1.41% [at 11.4 µM] (inactive).
For `Clc1cccc(C=NC=Nc2cccc(Cl)c2)c1`, the “activity, negative = inhibition” value was -25.5% (inactive).
For `Cc1ccccc1Cn1cc(NC(=O)CSc2nc3c(c(C(F)(F)F)n2)CCc2ccccc2-3)cn1`, the AC50 was 5.01 µM (active).
As to `Cc1ccc(S(=O)(=O)N2CCN(C(=O)c3ccccc3)C2C(C)C)cc1` (stereo not given), the half-maximal activity concentration (AC50) is 2 µM (active).
Same read-out and setting: then `COc1ccc(C(=O)N/C(=C/c2cccs2)C(=O)NCCCn2ccnc2)cc1OC`, with 1.58 µM (active). `Cc1ccc(Oc2ccccc2/C=C2\SC(=O)N(C)C2=O)cc1`: the AC50 was 14.1 µM (active).
As for `O=C(N/N=C1/C[C@@H](O)[C@@H](O)[C@@H]2[C@@H]3C(=O)N(Cc4ccccc4)C(=O)[C@H]3CC[C@@H]12)OCc1ccccc1`, the activity, negative = inhibition was -17.8% [at 11.4 µM] (inactive).
In the case of `COc1cccc(-c2ccc3ncnc(NCc4cccnc4)c3c2)c1`, the AC50 is 1 µM (active).
On the same count and under the same terms, then `Cc1nc2cnc(N(C)C)nc2n(Cc2ccc(F)cc2)c1=O`, with 0.0251 µM (active); and `C=CCOC(=O)/C(=C\c1cccc2ccccc12)NC(=O)c1ccccc1`, with 0.2 µM (active).
Regarding `Cc1ccc(OCC(=O)NNC(=O)CCC(=O)NCc2ccccc2)cc1`, the “activity, negative = inhibition” value is -28.6% (inactive).
As for `CC(C)(C)Nc1nc(N2CCCC2)nc(N2CCCC2)n1`, the activity, negative = inhibition was 11.3% [at 2.29 µM] (inactive).
The same measure, in the same setting: then `C#CCCCO/N=C1/[C@H]2O[C@@H]2[C@@H](O)[C@H]2[C@H]1CCn1c(=O)n(C)c(=O)n12`, with -24.7% [at 11.4 µM] (inactive).
For the compound `Cn1c(C(=O)O)c(CC(=O)NCC2COc3ccccc3O2)c2ccccc21` (stereo not given), the activity, negative = inhibition is -8.31% [at 11.4 µM] (inactive).
Same read-out and setting: the same measure for `CCC(C)NCc1ccc(C(=O)OC)o1` (stereo not given): -4.07% (inactive); for `CCn1nc(C)c(NC(=O)/C=C/c2cnn(C)c2C)c1C`: -3.52% (inactive).
For the compound `CC(C)(C)c1ccc(C(=O)NCCC(=O)NCc2ccco2)cc1`, the AC50 was 14.1 µM (active).
Consider `Cc1ccc(COc2ccc(Br)cc2/C=N/O)cc1`, for which the half-maximal activity concentration (AC50) was 7.94 µM (active).
In the case of `Nc1ccccc1SCc1csc(-c2ccc(Cl)cc2)n1`, the half-maximal activity concentration (AC50) is 1 µM (active).
Turning to `Cc1nn(-c2ccc(F)cc2)c(Cl)c1/C=C(\CCC(=O)O)c1nc2ccccc2s1`, the “activity, negative = inhibition” value is 21.6% (inactive).
`CNC(=S)N1N=C(c2ccc(OC)cc2)CC1c1ccc(N(C)C)cc1` (stereo not given): the AC50 is 3.98 µM (active).
Take `Cc1ncc(CO)c(CO)c1O`: the activity, negative = inhibition is -2.22% [at 25.6 µM] (inactive).
Take `CCOC(=O)N1CCN(S(=O)(=O)c2ccc3[nH]cc(C(=O)O)c(=O)c3c2)CC1`: the “activity, negative = inhibition” value was -14.5% (inactive).
Consider `COc1cccc(-c2nc(Nc3ccncc3)c3ccccc3n2)c1`, for which the AC50 was 2.51 µM (active).
The same measure, in the same setting: then `COCCn1c(=O)c(C)nc2cnc(N(C)C)nc21`, with “inactive”; and `C/C(CCN1CCCc2nc(C)c(C)cc21)=N\O[C@@H](C)c1cn([C@H](CO)Cc2ccccc2)nn1`, with 2 µM (active).
Turning to `C[C@@H](C(=O)Nc1ccc2ccccc2c1)[C@H]1C[C@]1(C)[C@H](NP(=O)(c1ccccc1)c1ccccc1)c1ccccc1`, the half-maximal activity concentration (AC50) is 2 µM (active).
On the same count and under the same terms, the same measure for `CCC/C=C(\CCC)C(NC(=O)c1ccc(C(F)(F)F)cc1)c1ccccc1` (stereo not given): 15.8 µM (active).
As to `CC(=O)N=c1sccn1CC(=O)c1ccc([N+](=O)[O-])cc1`, the AC50 was 4.47 µM (active).
On the same count and under the same terms, then `OC(COCc1ccccc1)Cn1cnc2ccccc21` (stereo not given), with 3.98 µM (active); and `CN(C)C(=O)c1ccc(-c2cncnc2NCc2cccs2)cc1`, with 3.16 µM (active); and `O=C(CCN1C(=O)C2C3C=CC(C3)C2C1=O)N1CCN(c2cccc(Cl)c2)CC1` (stereo not given), with 1.12 µM (active).
Consider `CCCCSc1ccc2nc(-c3ccc(C#N)cc3)cn2c1`, for which the activity, negative = inhibition was 20.1% [at 2.29 µM] (inactive).
On to `CCOC(=O)CCN1C(=O)[C@H]2[C@H]3[C@H](O)[C@H](O)C/C(=N/O[C@@H]4O[C@@H](COC(C)=O)[C@@H](OC(C)=O)[C@@H](OC(C)=O)[C@H]4OC(C)=O)[C@@H]3CC[C@@H]2C1=O`, for which the activity, negative = inhibition was -20.3% [at 11.4 µM] (inactive).
Take `CC(C)NC(=O)CC(=O)N/N=C/c1ccc(Br)cc1`: the “activity, negative = inhibition” value was -3.05% (inactive).
On the same count and under the same terms, then `Cc1cc(N2C(=O)C(O)=C(C(=O)c3cccs3)C2c2cccc(O)c2)no1` (stereo not given), with -13.2% (inactive); and `O=C(O)/C(=C\c1ccc(O)cc1)c1cccc2ccccc12`, with -2.12% [at 11.4 µM] (inactive).
In the case of `O=C(c1cccc(F)c1)N1CCC2(CCCN(Cc3cc(C(F)(F)F)cc(C(F)(F)F)c3)C2)CC1`, the concentration at half-maximal activity (AC50) was 10 µM (active).
For `c1ccc(CNc2ncncc2-c2ccoc2)cc1`, the AC50 was 2 µM (active).
In the case of `CCOC(=O)C(C)n1cnc2c(oc3ccccc32)c1=O` (stereo not given), the “activity, negative = inhibition” value is 7.52% (inactive).
Still for that read-out and setting: the same measure for `COc1ccc(N2CC(C(=O)Nc3cc(C)on3)CC2=O)cc1` (stereo not given): -17.7% (inactive); for `Nc1nc(Cl)nc2c1ncn2[C@@H]1O[C@@H](CO)[C@@H](O)[C@H]1O`: 3.91% (inactive); for `FC(F)(F)c1cc(-c2ccco2)nc(NCCc2ccccc2)n1`: 0.414% [at 2.29 µM] (inactive).
In the case of `COc1ccc(Nc2cc(C(=O)NCCCN3CCN(C)CC3)c3ccccc3n2)cc1`, the “activity, negative = inhibition” value is -29.1% (inactive).
On to `Cc1nn(Cc2c(F)c(F)c(F)c(F)c2F)c(C)c1NC(=O)c1c(-c2ccccc2)nn(-c2ccccc2)c1C`, for which the AC50 is 2.24 µM (active).
On the same count and under the same terms, then `COc1ccc(CNc2ncnc3ccc(-c4cccc(C#N)c4)cc23)c(OC)c1`, with 1.58 µM (active).
With `CC1CCC(C(=O)O)([C@H](Br)C(=O)O)CC1` (stereo not given in full), the activity, negative = inhibition is -2.61% [at 11.4 µM] (inactive).
Still for that read-out and setting: the same measure for `CN(c1ccc(C(=O)NCc2ccccn2)cc1)S(C)(=O)=O`: 2.98% (inactive).
Take `O=S1(=O)C=C(Oc2ccc3ccccc3c2)c2ccccc21`: the “activity, negative = inhibition” value is 0.516% (inactive).
On the same count and under the same terms, then `COCCNc1cc(-c2ccccc2CN(C)C)ncn1`, with -14.6% (inactive).
In the case of `COC(=O)[C@@H]1C[C@H]1[C@@H](NC(=O)c1cc(C)nn1C)c1ccccc1`, the AC50 is 10 µM (active).
With `Fc1ccc(-c2ccnc3nc(N4CCOCC4)nn23)cc1`, the “activity, negative = inhibition” value is -27.2% (inactive).
Consider `c1ccc(C(c2ccccc2)N2CC[C@@]3(CCCNC3)C2)cc1`, for which the AC50 is 7.94 µM (active).
The same measure, in the same setting: the same measure for `O=C1c2ccccc2-c2n[nH]c3cccc1c23`: 3.98 µM (active).
Consider `CCCCN1C(=O)CCC(C(=O)O)C1c1ccccc1` (stereo not given), for which the “activity, negative = inhibition” value is 7.8% (inactive).
Turning to `CCOC(=O)c1ccc(NC(=O)C2CCCO2)cc1` (stereo not given), the “activity, negative = inhibition” value is -7.73% [at 11.4 µM] (inactive).
Turning to `COC(=O)/C=C\c1cc(O)ccc1O`, the “activity, negative = inhibition” value is -17% (inactive).
Consider `O=[N+]([O-])/C=C\c1cc2ccccc2[nH]1`, for which the activity, negative = inhibition is -22.3% [at 11.4 µM] (inactive).
Same read-out and setting: the same measure for `COCCNc1cc(-c2c(C)noc2C)ncn1`: 10.1% (inactive).
Same read-out and setting: then `CC(C)C(=O)NC(=S)Nc1ccccc1C(=O)Nc1ccccc1`, with 11.2% [at 2.29 µM] (inactive).
On to `CCOC(=O)N/N=C1/C[C@@H](O)[C@@H](O)[C@@H]2[C@@H]3C(=O)N([C@@H](C)c4ccccc4)C(=O)[C@H]3CC[C@@H]12`, for which the activity, negative = inhibition was -20.9% [at 11.4 µM] (inactive).
For orientation: AC50 means the midpoint of the concentration-response curve, whichever way the signal moves.
Regarding `Cc1ccc(SCCCn2cnc3ccccc3c2=O)cc1`, the AC50 was 11.2 µM (active).
Turning to `COC(=O)C(NC(=O)c1ccc(Cl)cc1)(Nc1nc(C)cs1)C(F)(F)F` (stereo not given), the AC50 was 14.1 µM (active).
Same read-out and setting: the same measure for `COC(=O)[C@@]1(Cc2ccc(F)cc2)[C@@H]2C(=CC(=O)[C@H]2CC(=O)C(=O)N(C)C)CN1C(=O)c1ccccc1`: 10 µM (active).
Regarding `NC(=O)C1CCN(C(=O)OCc2ccccc2)CC1`, the “activity, negative = inhibition” value was -2.06% (inactive).
Consider `C#CCCCO/N=C1/C[C@@H](O)[C@@H](O)[C@@H]2[C@@H]3C(=O)N(CC)C(=O)[C@H]3CC[C@@H]12`, for which the “activity, negative = inhibition” value was -23.5% [at 11.4 µM] (inactive).
Regarding `O=C(CSc1nc2ccccc2s1)N1c2ccccc2Sc2ccccc21`, the AC50 was 11.2 µM (active).
For the compound `Cc1ccc(S(=O)(=O)N2CCN(Cc3ccccc3C(F)(F)F)CC2)cc1`, the AC50 was 8.91 µM (active).
Turning to `O=C(SCc1cccc2ccccc12)c1ccc(Cl)cc1`, the activity, negative = inhibition was -17.6% [at 11.4 µM] (inactive).
Same read-out and setting: the same measure for `CN(C)CCOC(=O)c1ccc(N)cc1`: -4.56% [at 11.4 µM] (inactive).
Take `C[N+]1(C)CCc2cc(O)c(O)cc2[C@H]1Cc1ccc(O)c(O)c1`: the activity, negative = inhibition was -3.96% [at 11.4 µM] (inactive).
Same read-out and setting: then `CC1CCCC(C)N1CCNC(=O)Cn1nc(-c2ccccc2)ccc1=O` (stereo not given), with -23.7% (inactive).
With `CC1CCN(C(=O)CN(C)S(=O)(=O)c2cccc3nsnc23)CC1`, the AC50 was 3.55 µM (active).
Consider `O=C(O)/C=C\c1c2ccc(=O)c(O)c-2oc2c(O)c(O)ccc12`, for which the activity, negative = inhibition is -22.7% [at 11.4 µM] (inactive).
With `Clc1ccc(-c2nnc(-c3cccc4ccccc34)o2)cc1Cl`, the activity, negative = inhibition is -4.35% [at 11.4 µM] (inactive).
On the same count and under the same terms, the same measure for `Cc1nn(-c2ccccc2)c(Cl)c1C(=O)Nc1c(C)n(C)n(-c2ccccc2)c1=O`: -15.6% (inactive).
Take `O=C(Nc1ccccc1-c1nc2ccccc2[nH]1)c1ccc(S(=O)(=O)N2CCCCC2)cc1`: the activity, negative = inhibition is -23.2% [at 2.29 µM] (inactive).
On to `COc1cccc(Cn2c(=O)c(-c3cc(F)cc(F)c3)nc3cnc(N4CCN(C)CC4)nc32)c1`, for which the half-maximal activity concentration (AC50) was 25.1 µM (active).
The same measure, in the same setting: then `CS(=O)(=O)Nc1cccc(-c2nc(Nc3ccc(F)cc3)c3ccccc3n2)c1`, with 6.31 µM (active).
The same measure, in the same setting: the same measure for `COc1ccccc1-c1cc(NCc2cccnc2)ncn1`: 5.01 µM (active).
Consider `COc1ccc(-n2c(N)c(C(=O)NCc3ccco3)sc2=S)cc1`, for which the AC50 was 25.1 µM (active).
`CC(C)n1c(N2CCN(C(=O)Nc3ccccc3)CC2)nc2ccccc21`: the “activity, negative = inhibition” value is -29.4% (inactive).
On to `COc1ccc2cc3cc(C(=O)NCc4ccc5c(c4)OCO5)oc3nc2c1`, for which the AC50 was 0.708 µM (active).
For the compound `COc1ccccc1CNc1ncnc2ccc(-c3cccc(C#N)c3)cc12`, the AC50 was 7.94 µM (active).
Same read-out and setting: the same measure for `CCOC(=O)c1cc2sc(C)cc2n1CCCN1C(=O)c2ccccc2C1=O`: 3.16 µM (active).
For the compound `C[C@@]1(C(=O)O)CCC[C@@H]1C(=O)O`, the activity, negative = inhibition was -5.72% [at 11.4 µM] (inactive).
Take `Cc1cc(C)c(NC(=O)CS(=O)CC(=O)NCCCc2ccccc2)c(C)c1` (stereo not given): the AC50 was 3.55 µM (active).
Take `COc1ccc(NC(=O)C2c3cc(OC)c(OC)cc3C(=O)N(C)C2c2cccnc2)cc1OC` (stereo not given): the AC50 was 25.1 µM (active).
On the same count and under the same terms, the same measure for `COc1cccc(Cn2c(=O)c(-c3cn(C)c4ccccc34)nc3cnc(OC)nc32)c1`: 7.94 µM (active); for `CC(C)c1cccc2nc3c(c([Si](C)(C)C)c12)Cn1c-3cccc1=O`: 10 µM (active).

The values are drawn from PubChem BioAssay AID1851 (National Center for Advancing Translational Sciences (NCATS), 2009).
